A short description of experiment [1]: UKN5_HCS_SBAD2_cell_viability: Viability Assessment in the University of Konstanz (UKN) Leist Lab Neurite Outgrowth Assay in human iPSC-derived immature Dorsal Root Ganglia Neurons (UKN5) (AID 2284056). The procedure, abridged:
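iPSC-derived immature peripheral neurons (SBAD2) seeded on Matrigel with CHIR99021, SU5402 and DAPT, dosed 1 h later for 24 h. Viability from Hoechst H-33342 and calcein-AM live staining, high-content imaging; bidirectional fit versus DMSO.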

Experiment [2] can be described thus: UKN5_HCS_SBAD2_neurite_outgrowth: University of Konstanz (UKN) Leist Lab Neurite Outgrowth Assay in human iPSC-derived immature Dorsal Root Ganglia Neurons (UKN5) (AID 2284070). Particulars: actives raise or lower the signal. On the procedure: UKN5_HCS_SBAD2 is a cell-based, multiplexed-readout assay screening for neurite outgrowth and cell viability that uses SBAD2 (peripheral neurons differentiated from iPSC), a human peripheral nervous system cell line, with measurements taken at […] after chemical dosing in a microplate: 96-well plate. UKN5, also referred to as PeriTox, is an assay that uses human iPSC line SBAD2 as a model of peripheral neurons. Following 24 hr chemical exposures in multi-well plates, neurite area is evaluated as a marker of neurite outgrowth using high-content imaging of cells stained with calcein-AM. Cell viability is assessed using stain Hoechst H-33342.UKN5_HCS_SBAD2_neurite_outgrowth is an assay component measured from the UKN5_HCS_SBAD2 assay. It is designed to make measurements of neurite outgrowth, a form of morphology reporter, as detected with Fluorescence intensity signals by HCS Fluorescent Imaging.The assay endpoint UKN5_HCS_SBAD2_neurite_outgrowth was analyzed with bidirectional fitting relative to DMSO as the negative control and baseline of activity. Using a type of morphology reporter, gain or loss-of-signal activity can be used to understand developmental effects. To generalize the intended target to other relatable targets, this assay endpoint is annotated to the neurodevelopment intended target family, where the subfamily is neurite outgrowth. […]

Calls of active or inactive are those of the source. The calls were made as follows: active = hit-call score of the fitted dose curve at least 0.9, where 1 is the maximum; inactive = score below 0.9.

In general, AC50 refers to the concentration giving half of the maximal activity seen. For the compound `S=C(S)NCCNC(=S)S.[Mn+2].[S-]C([S-])=NCCN=C([S-])[S-].[Zn+2]`, the call in experiment [1] was inactive. In addition, in experiment [2], the AC50 is 15 µM (active).

With `S=C([S-])NCCNC(=S)[S-].[Mn+2]`, the AC50 in experiment [1] is 7.5 µM (active); in experiment [2], 4.28 µM (active).

The values above are taken from PubChem BioAssay (EPA / NIEHS).
